# According to PubChem BioAssay (Tox21):
# Results filed as inconclusive are left out. A number with no mark means an inactive call. Calls of active or inactive are those of the source. The call rests on the fitted dose curve; in most records, active means well fitted activation curve with a large enough effect in the repeat runs; inconclusive means weak or mixed curves; inactive means no such curve, though single readings can be large or run the other way. Positions of bridges follow the written chain, without caps; N, C: chain ends. Non-standard residues stand in square brackets, D forms with d. Residues, ends and D or L forms follow the SMILES beside them. hArg = N=C(N)NCCCC[C@H](N)C(=O)O; Mpa = O=C(O)CCS
# Biological target: Nuclear receptor subfamily 1 group I member 3 (Homo sapiens) (UniProt Q14994)
# Assay: qHTS assay to identify small molecule agonists of the constitutive androstane receptor (CAR) signaling pathway (AID 1224839); further: nearly all actives have a fitted effect of over 15% in size;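 on activation: HepG2 cells stably carrying human CAR and a CYP2B6 luciferase reporter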
# Settings: HepG2 hCAR CYP2B6-luciferase, agonist mode, 24 h; series mostly up to 92.4 µM; activation: at the top concentration
# Description: National Center for Advancing Translational Sciences [NCATS] NIH Chemical Genomics Center [NCGC] U.S. Environmental Protection Agency [EPA] National Institutes of Environmental Health Sciences [NIEHS] National Toxicology Program [NTP] Assay overview: The constitutive androstane receptor (CAR) is a nuclear receptor which regulates multiple drug metabolizing enzymes (DMEs) and transporters. Activating CAR will generally increase the transcription and subsequent translation of CYP2B6 and CYP3A4. These two DMEs represent about 50% of the drug metabolizing potential in the body. […] Recently, there have also been studies performed indicating CARs role in energy metabolism and cancer therapy. Therefore, inducing CARs activity could have a potential effect on diabetes and cancer. Identifying environmental toxins and compounds which modulate CAR, through the use of the Tox21 10K compound collection, will be an important step in determining the toxicity and potential therapeutic effects these factors will have on the human body.
# Assay Protocol Summary: A double-stable (hCAR and CYP2B6-2.2kb) transfected cell line, derived from human hepatoma (HepG2) cells, was utilized for the duration of the quantitative high-throughput screens. The HepG2-CYP2B6-hCAR cells suspended in DMEM culture medium supplemented with 10% FBS, 5 ug/mL blasticidin, 0.5 mg/mL geneticin, 100 U/mL penicillin and 100 ug/mL streptomycin were dispensed at 2500 cells/4 uL/well in 1536-well white solid bottom plates using a Multidrop Combi. After the assay plates were incubated at 37 C/5% CO2 for 4 hrs, 23 nL of compounds at 15 concentrations (from 5-48 columns) or positive control (from 1 to 4 columns) were transferred to the assay plates using a Pintool station. One uL of PK11195, was added using a Flying Reagent Dispenser to generate a final concentration of 0.75 uM PK11195 inside each well. After a 24 hr incubation period at 37 C/5% CO2, four uL of ONE-Glo reagent was added into the assay plates using a Flying Reagent Dispenser. After a 30 min incubation period at room temperature, the luminescence intensity in the assay plates was measured using a ViewLux plate reader.
# On the % scale 0 is the no-effect control and ±100 the full control effect; potency means the concentration at half of the fitted maximal effect.
# Nuclear receptor subfamily 1 group I member 3 (Homo sapiens), sequence (Q14994 whole entry, looked up): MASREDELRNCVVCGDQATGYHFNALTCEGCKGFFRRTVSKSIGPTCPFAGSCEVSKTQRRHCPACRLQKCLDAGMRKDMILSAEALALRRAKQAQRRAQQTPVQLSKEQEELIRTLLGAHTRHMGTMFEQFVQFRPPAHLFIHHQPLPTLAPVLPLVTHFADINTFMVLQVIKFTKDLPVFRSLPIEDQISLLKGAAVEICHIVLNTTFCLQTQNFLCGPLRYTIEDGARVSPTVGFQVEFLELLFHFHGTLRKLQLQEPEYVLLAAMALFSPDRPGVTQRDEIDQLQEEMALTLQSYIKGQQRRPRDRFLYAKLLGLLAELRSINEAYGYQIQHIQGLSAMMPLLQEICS
Structure (SMILES),activation,Potency
NCCOCCN,0.101%,
CCC(C)C(C)=O (stereo not given),-0.872%,
CC1(C)O[C@H]2CC(=O)OC[C@]23[C@H]2CC[C@@]4(C)[C@H](c5ccoc5)OC(=O)[C@H]5O[C@]54[C@]2(C)C(=O)C[C@@H]13,-3.33% [at 42.5 µM],
CCCC(=O)OC/C=C(\C)CCC=C(C)C,-0.167%,
CC(C)Nc1ccccc1,-1.81%,
CC(CO)(CO)CO,0.241%,
CCCC(=O)Nc1ccc(OCC(O)CNC(C)C)c(C(C)=O)c1 (stereo not given),-0.93% [at 42.5 µM],
Cc1ccnc(N)c1,-3.9%,
C=C(C)c1cccc(C(C)(C)N=C=O)c1,-7.16%,
CCC(=O)c1c(O)cc(O)cc1O,3.4% [at 42.5 µM],
COc1nc(N)nc2nc[nH]c12,10.6%,
Cc1cc(C)c(C(=O)O)c(C)c1,0.707%,
CCCCCc1cccc(=O)o1,8.53%,
COC(=O)c1cccc(Cl)c1,-1.9%,
CCC(=O)Oc1ccc2c(c1)CC[C@@H]1[C@@H]2CC[C@@]2(C)[C@H]1C[C@@H](OC(=O)CC)[C@@H]2OC(=O)CC,0.165% [at 42.5 µM],
CCCC(=O)OCCC(C)CCC=C(C)C (stereo not given),0.445%,
CC1=C(O)C(=O)C(C)O1 (stereo not given),-2.08%,
CCCCCCCCCCCCCCCCCCOCCO,-0.275% [at 19 µM],
COC(=O)/C=C\C(=O)O,7.88%,
C=Cc1ccc(C(C)(C)C)cc1,-3.95%,

Structure (SMILES),activation,Potency
C[C@]12CCC(=O)C=C1CC[C@H]1[C@@H]3CC[C@](O)(C(=O)CO)[C@@]3(C)C[C@H](O)[C@@]12F,-1.53% [at 42.5 µM],
CCCc1ccc(O)cc1,4.16%,
Cc1ccccc1C(N)=O,0.0179%,
CC(=O)CC(=O)Nc1ccc(C)cc1C,-3%,
CCOCCOCC,-1.24%,
CC(S)C(C)S (stereo not given),0.128%,
O=C1CCCCO1,-3.35%,
CN1C[C@@H]2C[C@H]1CN2c1cc2c(cc1F)c(=O)c(C(=O)O)cn2C1CC1,-4.55% [at 19 µM],
CSc1cnccn1,0.383%,
NC(=O)[C@@H]1CSSCCC(=O)N[C@@H](CCCCN=C(N)N)C(=O)NCC(=O)N[C@@H](CC(=O)O)C(=O)N[C@@H](Cc2c[nH]c3ccccc23)C(=O)N2CCC[C@H]2C(=O)N1 ([Mpa][hArg]GDWPC-NH2; disulfide 1-7),5.28% [at 42.5 µM],
C/C=C(\C)C(C)=O,-0.469%,
CC1=NN(c2ccc(S(=O)(=O)O)cc2)C(=O)C1,-2.07%,
CC(C)=CCC[C@@](C)(O)[C@H]1CC=C(C)CC1,1.46% [at 42.5 µM],
CC(=O)CCC1=C(C)CCCC1(C)C,3.14%,
Cc1c(N)cccc1Cl,0.494%,
OCCN1CCOCC1,-0.0897%,
Cc1ccc2c(c1)C(=O)c1ccccc1C2=O,,27.2 µM (active)
CC1CCc2c(N3CCC(O)CC3)c(F)cc3c(=O)c(C(=O)O)cn1c23 (stereo not given),5.54% [at 42.5 µM],
O=C(CCCl)NCCc1ccccc1,0.629% [at 42.5 µM],
N#Cc1ccccc1O,0.0202%,
